From PubChem BioAssay (NCI)
Compounds without any hit were thinned out: in the full panel of roughly 83,000, 20% have a hit.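 96-well plates, one dose, 48 hours. Percent growth reported; active if below 10.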 Active and inactive are the calls of the source.

Experiments:
Test in all cases: NCI-60 one-dose screen, 48 h (100 = growth as untreated, 0 = no growth, -100 = all killed)
Conditions in all cases: 10 µM unless noted
DU-145 prostate = test system: DU-145 prostate
K-562 leukemia = test system: K-562 leukemia
MALME-3M melanoma = test system: MALME-3M melanoma
MDA-MB-231 breast = test system: MDA-MB-231 breast
RXF 393 renal = test system: RXF 393 renal
SF-268 CNS = test system: SF-268 CNS
SF-295 CNS = test system: SF-295 CNS
SF-539 CNS = test system: SF-539 CNS
UACC-257 melanoma = test system: UACC-257 melanoma
M14 melanoma = test system: M14 melanoma

Structure (SMILES)	growth (DU-145 prostate)	growth (K-562 leukemia)	growth (MALME-3M melanoma)	growth (MDA-MB-231 breast)	growth (RXF 393 renal)	growth (SF-268 CNS)	growth (SF-295 CNS)	growth (SF-539 CNS)	growth (UACC-257 melanoma)	growth (M14 melanoma)
COc1cc(CNC(=O)C[C@H](C)CCC=C(C)C)ccc1OCc1cn(-c2ccccc2Cl)nn1	90.1% (inactive)	44.6% (inactive)	68.2% (inactive)	72.6% (inactive)	72.6% (inactive)	82.4% (inactive)	56.4% (inactive)	75.2% (inactive)	60.3% (inactive)	55.9% (inactive)
Cn1cc(-c2cc(N)n3nc(-c4c[nH]c5ccccc45)cc3n2)c2cc(Br)ccc21	-70% (active)	7.7% (active)	-76.9% (active)	-89.3% (active)	-80.6% (active)	-39.8% (active)	-93.6% (active)	-93.7% (active)	-79.8% (active)	-65.7% (active)
Nc1nc(-c2ccccc2)c(N=Nc2ccc(Cl)cc2Cl)s1	2.88% (active)	-44.7% (active)	-47.5% (active)	-89.5% (active)	-69.7% (active)	-46% (active)	-90.5% (active)	-77.2% (active)	-2.45% (active)	-59.6% (active)
CCCCCCCCCCCCCCCCCC(=O)Nc1ccc(OC)cc1	112% (inactive)	92% (inactive)	97.7% (inactive)	99.9% (inactive)	115% (inactive)	108% (inactive)	106% (inactive)	97.3% (inactive)	102% (inactive)	105% (inactive)
O=C1NC(=NC23CC4CC(CC(C4)C2)C3)N/C1=C\c1ccc2ncccc2c1	3.46% (active)	11% (inactive)	2.17% (active)	-14% (active)	-4.92% (active)	35.2% (inactive)	-29.6% (active)	2.08% (active)	50.6% (inactive)	45.9% (inactive)
c1n[nH]cc1-c1nc2ccc3cn[nH]c3c2c2c1CCCC2	93% (inactive)	101% (inactive)	72.9% (inactive)	58.3% (inactive)	44.8% (inactive)	94.1% (inactive)	89.4% (inactive)	80.8% (inactive)	100% (inactive)	93.2% (inactive)
O=c1[nH]c2ccccc2cc1COc1ccc(Nc2nccc(-c3ccc(Cl)cc3)n2)cc1	89% (inactive)	95.2% (inactive)	105% (inactive)	105% (inactive)	91.8% (inactive)	105% (inactive)	90.8% (inactive)	91.6% (inactive)	107% (inactive)	107% (inactive)
Cc1ccc(C(=O)Nc2cc(-c3ccncc3)cc(C(F)(F)F)c2)cc1C#Cc1cnc2cccnn12	68.9% (inactive)	2.38% (active)	-11.8% (active)	23.7% (inactive)	28.8% (inactive)	79.4% (inactive)	46.3% (inactive)	32.3% (inactive)	40.9% (inactive)	8.59% (active)
N#C/C(=C1/C(=O)Nc2ccccc21)c1nnc(NC(=O)c2ccc(-n3c(=O)[nH]c4ccccc4c3=O)cc2)s1	37.4% (inactive)	15.9% (inactive)	26.9% (inactive)	4.04% (active)	53.4% (inactive)	65.4% (inactive)	74.5% (inactive)	36.4% (inactive)	47.9% (inactive)	58.2% (inactive)
COc1ccc(-c2nnc3c(/C=C/c4ccc(Br)cc4)nc4ccccc4n23)cc1	53.6% (inactive)	10.6% (inactive)	-39.4% (active)	81.9% (inactive)	-2.19% (active)	87.4% (inactive)	87.4% (inactive)	23.8% (inactive)	70.9% (inactive)	-19.8% (active)
COc1ccc2[nH]cc(-c3cc(N)n4nc(-c5c[nH]c6ccccc56)cc4n3)c2c1	42.6% (inactive)	3.51% (active)	-93.4% (active)	-69.9% (active)	-72.2% (active)	80.4% (inactive)	-75.9% (active)	-95.2% (active)	-92.3% (active)	-58.6% (active)
Cc1cc(=O)oc2cc(OCC(O)CNN3C(=O)c4cccc5c(N6CCN(C)CC6)ccc(c45)C3=O)ccc12 (stereo not given)	96.6% (inactive)	80.4% (inactive)	14.5% (inactive)	89.3% (inactive)	82.3% (inactive)	91.4% (inactive)	108% (inactive)	81.2% (inactive)	72.9% (inactive)	89.7% (inactive)
COc1ccc(N=Nc2c(N)nn3c(-c4ccc([N+](=O)[O-])cc4)ccnc23)cc1	105% (inactive)	95.1% (inactive)	93% (inactive)	98.5% (inactive)	109% (inactive)	98.8% (inactive)	97.5% (inactive)	99.2% (inactive)	97.3% (inactive)	104% (inactive)
COc1cc(/C=N/NC(=O)c2ccc(OCc3nc4ccc(Cl)cc4[nH]3)cc2)cc(OC)c1OC	64.5% (inactive)	14.7% (inactive)	14.1% (inactive)	52.8% (inactive)	-26.2% (active)	70% (inactive)	13.2% (inactive)	30.2% (inactive)	42.3% (inactive)	42.6% (inactive)
COc1ccc(-c2cc(C(=O)OCc3ccc(Br)cc3)nn2-c2ccc(S(C)(=O)=O)cc2)cc1OC	86.4% (inactive)	79.9% (inactive)	106% (inactive)	70.5% (inactive)	62% (inactive)	66.5% (inactive)	81.4% (inactive)	72.4% (inactive)	106% (inactive)	114% (inactive)
CCOc1ccccc1[C@H]1C(C(=O)c2ccc(Cl)cc2)C2(N[C@@H]1c1ccccc1)C(=O)Nc1ccc(Br)cc12 (stereo not given in full)	23% (inactive)	-13% (active)	-15% (active)	-68.7% (active)	-88.4% (active)	14.2% (inactive)	-42.6% (active)	-70.2% (active)	44% (inactive)	-38% (active)
COc1ccc(Nc2nnc(-c3c[nH]c4ccccc34)o2)cc1	95.8% (inactive)	68.1% (inactive)	79.5% (inactive)	64.7% (inactive)	104% (inactive)	71.9% (inactive)	98% (inactive)	69.7% (inactive)	95.9% (inactive)	97.7% (inactive)
Fc1ccccc1CNc1nc(SCCN2CCOCC2)nc2c1cnn2CC(Cl)c1ccc(Br)cc1 (stereo not given)	60.5% (inactive)	3.13% (active)	-15.7% (active)	12.6% (inactive)	-13.9% (active)	41.4% (inactive)	-3.31% (active)	-3.45% (active)	8.02% (active)	29% (inactive)
N#C/C(=C/c1ccc(Cl)cc1)c1nnc(NC(=O)c2ccc(-n3c(=O)[nH]c4ccccc4c3=O)cc2)s1	85.1% (inactive)	99% (inactive)	68.2% (inactive)	-5.08% (active)	20.1% (inactive)	73.2% (inactive)	96.3% (inactive)	24.1% (inactive)	102% (inactive)	78.8% (inactive)
O=C(COc1ccc(/C=C2/C(=O)Nc3ccc(Cl)cc32)cc1)Nc1ccc(Br)cc1	-9.85% (active)	2.94% (active)	-41.5% (active)	-33.7% (active)	-65.7% (active)	16.7% (inactive)	-59.7% (active)	-84.9% (active)	15.1% (inactive)	-2.56% (active)
Cc1ccc(C(C)C)cc1Oc1cccc(-c2c(-c3ccc(C(F)(F)F)cc3)ncn2C2CCNCC2)n1	-83.5% (active)	-60.7% (active)	-86.6% (active)	-95.7% (active)	-90.3% (active)	-56.6% (active)	-94.2% (active)	-98.2% (active)	-88.4% (active)	-97.2% (active)
O=C(Cn1c(/C=C/c2ccc([N+](=O)[O-])cc2)nc2ccccc2c1=O)Nc1ccccc1	78.6% (inactive)	79.6% (inactive)	85% (inactive)	46.7% (inactive)	27.4% (inactive)	58.9% (inactive)	72.2% (inactive)	21.1% (inactive)	101% (inactive)	81.2% (inactive)
O=c1[nH]c2ccccc2cc1CSc1ccccc1Nc1nccc(-c2ccc3c(c2)OCO3)n1	85.1% (inactive)	87.6% (inactive)	80.2% (inactive)	85.4% (inactive)	81.5% (inactive)	63.2% (inactive)	75.3% (inactive)	63.9% (inactive)	94.4% (inactive)	89.3% (inactive)
CCOC(=O)/C(F)=C/C1CC1C(c1ccccc1)c1ccccc1 (stereo not given)	106% (inactive)	70.4% (inactive)	81.2% (inactive)	88.4% (inactive)	77.2% (inactive)	99.1% (inactive)	88.7% (inactive)	96.5% (inactive)	105% (inactive)	91.7% (inactive)
